According to PubChem BioAssay (Tox21):
Results filed as inconclusive are left out. A number with no mark means an inactive call. The call rests on the fitted dose curve; in most records, active means well fitted cell-killing curve with a large enough effect in the repeat runs; inconclusive means weak or mixed curves; inactive means flat fitted curve, though single readings scatter.

Assay: qHTS RealTime-Glo MT Cell Viability Assay in HepG2 cells - 32 hour (AID 1224877); further: nearly all actives have a fitted effect of over 55% in size
Details: RealTime-Glo luminescence; series mostly up to 76.8 µM; activity change, negative = cytotoxic: at the top concentration
Description: U.S. Tox21 Program National Center for Advancing Translational Sciences [NCATS] NIH Chemical Genomics Center [NCGC] U.S. Environmental Protection Agency [EPA] National Institutes of Environmental Health Sciences [NIEHS] National Toxicology Program [NTP] U.S. Food and Drug Administration [FDA] Tox21 Assay Overview: Measure of cell viability is critical in the cell-base assay. Analysis of cell viability is necessary for the characterization of cell responses to cytotoxic drugs and environmental stress. A RealTime-Glo MT Cell Viability Assay to monitor cell viability in real time of continues cell culture during 40 hours of compound treatment was used to screen Tox21 10K library compounds in HepG2 cells. The RealTime-Glo MT Cell Viability Assay is a nonlytic, homogeneous, bioluminescent method to measure cell viability in real time using a simple, plate-based method. The assay involves adding NanoLuc luciferase and a cell-permeant prosubstrate to cells in culture. Viable cells reduce the proprietary prosubstrate to generate a substrate for NanoLuc luciferase. This substrate diffuses from cells into the surrounding culture medium, where it is rapidly used by the NanoLuc Enzyme to produce a luminescent signal. The signal correlates with the number of viable cells, making the assay well suited for cytotoxicity studies.
Tox21 Assay Protocol Summary: The mixture of HepG2 cell suspension and reagents were dispensed at 600cells/6 ul/well in 1536-well tissue culture treated black solid bottom plates using a Multidrop dispenser. After the assay plates were incubated at a 37 C/5% CO2 incubator for 5 hours, 23 nL of compounds dissolved in DMSO, positive and negative controls was transferred to the assay plate by a pintool work station. The plates were incubated at 37 C for 40 hours. The luminescence intensity were measured at 0h, 8h, 16h, 24h, 32h and 40h time points using ViewLux plate reader during compound treatment.
On the % scale 0 is the no-effect control and ±100 the full control effect.

Row | Structure (SMILES) | activity change, negative = cytotoxic
1 | Nc1ccn([C@@H]2O[C@H](CO)[C@@H](O)C2O)c(=O)n1 (stereo not given in full) | -1.64%
2 | CC(C)CC(C)(N)C#N (stereo not given) | 1.47%
3 | [O-][n+]1cccc(CO)c1 | 1.06% [at 35.3 µM]
4 | CCOC(=O)OC(C)OC1=C(C(=O)Nc2ccccn2)N(C)S(=O)(=O)c2ccccc21 (stereo not given) | 3.42% [at 35.3 µM]
5 | CC(C)(C)C(=O)c1ccccc1 | 2.21%
6 | C=CC(C)(CCC=C(C)C)OC(=O)CC (stereo not given) | 0.373%
7 | CCN[C@H]1C[C@H](C)S(=O)(=O)c2sc(S(N)(=O)=O)cc21 | 4.02% [at 35.3 µM]
8 | NC(CCC(=O)O)C(=O)O (stereo not given) | -7.39%
9 | CCOc1c(N2CCOCC2)cnn(C)c1=O | 1.64% [at 35.3 µM]
10 | Nc1ccn([C@@H]2O[C@H](CO)[C@@H](O)C2(F)F)c(=O)n1 | -4.73% [at 35.3 µM]
11 | CC(COc1ccccc1)NN (stereo not given) | 0.38% [at 35.3 µM]
12 | Cc1ccc(C(=O)c2ccc(CC(=O)O)n2C)cc1 | 0.827% [at 35.3 µM]
13 | CN1CC(=O)N/C1=N/C(=O)Nc1cccc(Cl)c1 | 0.738% [at 35.3 µM]
14 | CCCCCC(=O)OCCc1ccccc1 | -1.45%
15 | O=C(O)Cc1csc(-c2ccc(Cl)cc2)n1 | 0.0518% [at 35.3 µM]
16 | C=CCCC(=O)O | 1.66%
17 | Cc1ccc(C(=O)Nc2ccc(S(=O)(=O)O)c3cc(S(=O)(=O)O)cc(S(=O)(=O)O)c23)cc1NC(=O)c1cccc(NC(=O)Nc2cccc(C(=O)Nc3cc(C(=O)Nc4ccc(S(=O)(=O)O)c5cc(S(=O)(=O)O)cc(S(=O)(=O)O)c45)ccc3C)c2)c1 | 3.44% [at 35.3 µM]
18 | CC12CCC(C(=O)C1=O)C2(C)C (stereo not given) | 1.52%
19 | c1ccc(CCc2ccccc2)cc1 | 1.43%
20 | CN(C)CCCN(C)CCCN(C)C | -2.98%

Row | Structure (SMILES) | activity change, negative = cytotoxic
21 | CCN(CC#N)c1cccc(C)c1 | 0.815%
22 | O=S(=O)(O)c1cccc(S(=O)(=O)O)c1 | 0.809%
23 | Nc1ccncc1N | 0.846% [at 35.3 µM]
24 | CCC(C)(CCCC(C)C)OC(C)=O (stereo not given) | 2.13%
25 | CNCCO | 0.764%
26 | CC(C#N)(CCC(=O)O)N=NC(C)(C#N)CCC(=O)O (stereo not given) | 0.204%
27 | Nc1ccccn1 | -0.213%
28 | O=C(O)CCSCCC(=O)O | 5.09%
29 | COCCOC[C@H](CC1(C(=O)NC2CCC(C(=O)O)CC2)CCCC1)C(=O)Oc1ccc2c(c1)CCC2 (stereo not given in full) | 0.134%
30 | CN1CCN(c2cc3c(nn2)Oc2ccccc2N3C)CC1 | 3.07% [at 15.8 µM]
31 | C=C[Si](OC(C)=O)(OC(C)=O)OC(C)=O | -0.663%
32 | O=S(=O)(O)c1cccc2ccccc12 | 1.66%
33 | NC(=O)N1c2ccccc2CC(=O)c2ccccc21 | 1.13% [at 35.3 µM]
34 | CC(C)NNC(=O)c1ccncc1 | 0.882% [at 35.3 µM]
35 | COc1ccccc1OCC1CNC(=O)O1 (stereo not given) | 1.53% [at 35.3 µM]
36 | CCN(C=O)CC | -1.83%
37 | C=CC(=O)OCCCl | 1.52%
38 | CCC(C(=O)NC(=O)NC(C)=O)c1ccccc1 (stereo not given) | 0.525% [at 35.3 µM]
39 | O=C(c1ccccc1)C1(O)CCCCC1 | 2.51%
40 | Clc1cc(Cl)cc(Cl)c1 | 2.1%
